Assay results: the supplement of paper PMC9399229
Counter-ions that a name gives are not always drawn. Whole data set: some 1,900 compounds, median “relative cell viability (CellTiter-Glo), compound plus cabozantinib, relative to the cabozantinib arm (arm median 1.05; reference not stated)” near 1.1, cut for the lowest 2% near 0.15. This is one part of a sample in which the lowest values are shown more often than they occur.

Each molecule was assayed on Hep3B (assay: relative cell viability (CellTiter-Glo), compound plus cabozantinib, relative to the cabozantinib arm (arm median 1.05; reference not stated) (fraction); higher = more viable cells (less growth inhibition)). Conditions: cabozantinib 2 µM; 4 days.
In the case of `COC(=O)N[C@H](C(=O)N1CC2(CC2)C[C@H]1c1nc(-c2ccc3c(c2)C(F)(F)c2cc(-c4ccc5[nH]c([C@@H]6[C@H]7CC[C@H](C7)N6C(=O)[C@@H](NC(=O)OC)C(C)C)nc5c4)ccc2-3)c[nH]1)C(C)C` [Ledipasvir (GS5885)], the relative cell viability was 1. For `FC(F)(F)c1ccc(CNc2ccc(Cc3c[nH]c4ncc(Cl)cc34)cn2)cn1` [Pexidartinib (PLX3397)], the relative cell viability was 1.07. For `C[C@H]1COC2=C1C(=O)C(=O)c1c2ccc2c1CCCC2(C)C` [Cryptotanshinone], the relative cell viability was 0.918. Work on `C=CC(=O)Nc1cccc(Nc2nc(Nc3ccc(N4CCN(C(C)=O)CC4)cc3OC)ncc2C(F)(F)F)c1` yielded a relative cell viability of 0.831. In the case of `COc1nc(C)cnc1NS(=O)(=O)c1cccnc1-c1ccc(-c2nnco2)cc1` [Zibotentan (ZD4054)], the relative cell viability was 1.22. Work on `C/C(=N\NC(=S)N1CCC1)c1ccccn1` yielded a relative cell viability of 0.0579. Work on `CC1=CC(=O)c2ccccc2C1=O` [Menadione] yielded a relative cell viability of 1.05. Work on `CC(C)(C)C(=O)Nc1ccc2c(c1)C(=O)C(=O)c1ccccc1-2` yielded a relative cell viability of 0.0959. With `CC(=O)Nc1ccccc1` [Acetanilide] the relative cell viability was 1.07. With `C[C@H]1O[C@@H](O[C@H]2[C@@H](O)C[C@H](O[C@H]3[C@@H](O)C[C@H](O[C@H]4CC[C@@]5(C)[C@H](CC[C@@H]6[C@@H]5C[C@@H](O)[C@]5(C)[C@@H](C7=CC(=O)OC7)CC[C@]65O)C4)O[C@@H]3C)O[C@@H]2C)C[C@H](O)[C@@H]1O` [Digoxin] the relative cell viability was 0.0999. `CO[C@H]1C[C@@H]2CC[C@@H](C)[C@@](O)(O2)C(=O)C(=O)N2CCCC[C@H]2C(=O)O[C@H]([C@H](C)C[C@@H]2CC[C@@H](OP(C)(C)=O)[C@H](OC)C2)CC(=O)[C@H](C)/C=C(\C)[C@@H](O)[C@@H](OC)C(=O)[C@H](C)C[C@H](C)/C=C/C=C/C=C/1C` [Ridaforolimus (Deforolimus, MK-8669)] was tested, and the relative cell viability was 1.3. `CN/C(=N\CCSCc1nc[nH]c1C)NC#N` [Cimetidine] gave a relative cell viability of 0.986. `COc1cccc2c1C(=O)c1c(O)c3c(c(O)c1C2=O)C[C@@](O)(C(C)=O)C[C@@H]3O[C@H]1C[C@H](N)[C@H](O)[C@H](C)O1` [Daunorubicin HCl] gave a relative cell viability of 0.0514. `COc1cccc2c1C(=O)c1c(O)c3c(c(O)c1C2=O)C[C@@](O)(C(=O)CO)C[C@@H]3O[C@H]1C[C@H](N)[C@@H](O)[C@H](C)O1` [Epirubicin HCl] gave a relative cell viability of 0.045. In the case of `COc1cccc2c1C(=O)c1c(O)c3c(c(O)c1C2=O)C[C@@](O)(C(=O)CO)C[C@@H]3O[C@H]1C[C@H](N)[C@H](O[C@@H]2CCCCO2)[C@H](C)O1` [Pirarubicin], the relative cell viability was 0.178. Molecule `COc1cccc2c1C(=O)c1c(O)c3c(c(O)c1C2=O)C[C@@](O)(C(=O)CO)C[C@@H]3O[C@H]1C[C@H](N)[C@H](O)[C@H](C)O1` [Doxorubicin (Adriamycin)] has a relative cell viability of 0.111. `Cc1onc(-c2ccccc2Cl)c1C(=O)N[C@@H]1C(=O)N2[C@@H]1SC(C)(C)[C@@H]2C(=O)O` [Cloxacillin Sodium] showed a relative cell viability of 1.1. `C=C1CC[C@H](O)C/C1=C/C=C1\CCC[C@]2(C)[C@@H]([C@H](C)CCCC(C)(C)O)CC[C@@H]12` [Calcifediol] showed a relative cell viability of 0.993. `CC[C@H](C)C[C@H](C)CCCCCCCCC(=O)N[C@H]1C[C@@H](O)[C@@H](NCCN)NC(=O)[C@@H]2[C@@H](O)CCN2C(=O)[C@H]([C@H](O)CCN)NC(=O)[C@H]([C@H](O)[C@@H](O)c2ccc(O)cc2)NC(=O)[C@@H]2C[C@@H](O)CN2C(=O)[C@H]([C@@H](C)O)NC1=O` [Caspofungin Acetate] was tested, and the relative cell viability was 1.1. In the case of `Nc1ncnc2n[nH]c(Nc3ccc(F)cc3)c12`, the relative cell viability was 1.05. In the case of `Cc1ccc(C(=O)Nc2ccc(CN3CCN(C)CC3)c(C(F)(F)F)c2)cc1C#Cc1cnc2cccnn12`, the relative cell viability was 0.127. `Cc1ccc(NC(=O)c2ccc(CN3CC[C@H](N(C)C)C3)c(C(F)(F)F)c2)cc1Nc1nccc(-c2cncnc2)n1` [Bafetinib (INNO-406)] gave a relative cell viability of 1.05. Molecule `Cc1ccc(C(=O)Nc2ccc(CN3CCN(C)CC3)c(C(F)(F)F)c2)cc1C#Cc1cnc2[nH]ncc2c1` has a relative cell viability of 0.279. In the case of `CC(C)(F)C[C@H](N[C@@H](c1ccc(-c2ccc(S(C)(=O)=O)cc2)cc1)C(F)(F)F)C(=O)NC1(C#N)CC1` [Odanacatib (MK-0822)], the relative cell viability was 1.15. Molecule `CN1CCc2c(c3ccccc3n2Cc2ccc(C(=O)NO)cc2)C1` [Tubastatin A HCl] has a relative cell viability of 1.01. `CN1CCc2c(c3ccccc3n2Cc2ccc(C(=O)NO)cc2)C1` [Tubastatin A] gave a relative cell viability of 1.16. For `Cn1cc(CNCC2CCN(c3ncc(C(=O)NO)cn3)CC2)c2ccccc21`, the relative cell viability was 0.121. `COc1cc(C(=O)NS(=O)(=O)c2ccccc2C)ccc1Cc1cn(C)c2ccc(NC(=O)OC3CCCC3)cc12` [Zafirlukast] gave a relative cell viability of 0.9. With `C[C@H](NCc1ccc(OCc2cccc(F)c2)cc1)C(N)=O` [Safinamide Mesylate] the relative cell viability was 1.22. `OC[C@H]1O[C@@H](OCCc2ccc(O)cc2)[C@H](O)[C@@H](O)[C@@H]1O` [Salidroside] gave a relative cell viability of 0.974. `C[C@H]1O[C@H](O[C@H]2[C@H](O)[C@@H](O)[C@@H](O[C@H]3[C@H](O)[C@@H](O)C(O)O[C@@H]3CO)O[C@@H]2CO)[C@H](O)[C@@H](O)[C@@H]1N[C@H]1C=C(CO)[C@@H](O)[C@H](O)[C@H]1O` (stereo partly specified) [Acarbose] showed a relative cell viability of 1.21. Molecule `O=C1c2cccc(O)c2C(=O)c2c(O)cc(CO)cc21` [Aloe-emodin] has a relative cell viability of 1.04. `O=C1c2c(O)ccc(O)c2C(=O)c2c(NCCNCCO)ccc(NCCNCCO)c21` [Mitoxantrone] showed a relative cell viability of 0.0306. With `O=C1c2c(O)ccc(O)c2C(=O)c2c(NCCNCCO)ccc(NCCNCCO)c21` [Mitoxantrone HCl] the relative cell viability was 0.0809. `COc1cc([C@@H]2c3cc4c(cc3[C@@H](O[C@@H]3O[C@@H]5CO[C@@H](C)O[C@H]5[C@H](O)[C@H]3O)[C@H]3COC(=O)[C@H]23)OCO4)cc(OC)c1O` [Etoposide] was tested, and the relative cell viability was 0.923. With `COc1cc([C@@H]2c3cc4c(cc3[C@@H](O[C@@H]3O[C@@H]5CO[C@@H](c6cccs6)O[C@H]5[C@H](O)[C@H]3O)[C@H]3COC(=O)[C@H]23)OCO4)cc(OC)c1O` [Teniposide] the relative cell viability was 0.104.
